The list is not random: actives were taken first. Their share in the collection is about 13%.
FMDV inh – High Throughput Screening for Foot and Mouth Disease Virus Antivirals; FMDV antiviral cell-based qHTS; 410,000 tested, 1.2% active; Potency, µM (series often up to 57.9 µM), hits mostly inhibitors; AID 1159524, 2015; calls by dose curve; tested in HEK293T cells; note: read-out not given here; nearly all actives have a fitted effect of over 45% in size
MARV entry inh – qHTS for inhibitors of binding or entry into cells for Marburg Virus; Marburg virus pseudotyped entry inhibition, cell reporter; Potency, µM (highest dose often 37.8 µM), most hits filed as inhibitors; 300,000 tested, 1.8% active; AID 540276, 2011; calls by dose curve; tested in HEK293 cells
HCV inh – qHTS Assay for Inhibitors of Hepatitis C Virus (HCV); Huh7.5.1 HCVcc-Cre infection, luciferase reporter, 44 h; Potency, µM (titrated, usually from 41.8 µM), usual class: inhibitors; 340,000 tested, 3.4% active; AID 651820, 2012; active = well fitted inhibition curve with a large enough effect; inconclusive = small, poorly fitted or top-dose-only effect, or another doubt; inactive = no such curve, though single readings can be large or run the other way
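After 44 h co-culture of compound, cells and HCVcc-Cre (~0.5 moi), substrate is added for 15 min at room temperature and luciferase measured over 15 sec. Cells were seeded at 1,000/well and pre-cultured 4 h.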
Shiga inhibitor – A qHTS for Small Molecule Inhibitors of Shiga Toxin; Vero cells, Shiga toxin protein synthesis inhibition reporter; inhibition, % at 38.7 µM; 290,000 tested, 9.2% active; in the data active = inhibition mostly above about 28%, no sharp cut-off; inactive = mostly below about 43%
Cycloheximide cs – Cycloheximide Counterscreen for Small Molecule Inhibitors of Shiga Toxin; cell reporter, cycloheximide protein synthesis inhibition counterscreen; max response, %; 300,000 tested, 12% active; in the data active = max response mostly above about 13%, no sharp cut-off; inactive = mostly below about 14%; note: read at 38.3 µM for the half of the compounds with a filed dose
Lassa entry inh – qHTS for Inhibitors of binding or entry into cells for Lassa Virus. Lassa virus pseudotype entry inhibition, cell reporter. Potency, µM (doses to about 37.9 µM), hits mostly inhibitors. 300,000 tested, 1.2% active. AID 540256, 2011; calls by dose curve; tested in HEK293 cells; note: nearly all actives have a fitted effect of over 50% in size
Numbers stand for hits; . = inactive; ? = inconclusive; / = no result given.

SMILES	FMDV inh	MARV entry inh	HCV inh	Shiga inhibitor	Cycloheximide cs	Lassa entry inh
CN(C)c1ccc(/C=N/NC(=O)c2ccc3nc[nH]c3c2)cc1	.	.	.	22.0	15.8	.
Cc1cc(NCCCn2ccnc2)n2nc(-c3ccc(Cl)cc3)cc2n1	.	.	.	.	20.2	.
CCOc1ccc(C(=O)Nc2cc(C)ccn2)cc1	.	?	.	.	.	?
COc1ccc(N2C(=O)c3ccccc3NC23CCCC3)cc1	.	?	.	44	31	?
c1ccc(Sc2ncnc3c2oc2ccccc23)cc1	.	?	.	81	33	?
O=S(=O)(c1ccccc1)N1CCC2(CC1)CN(Cc1ccccc1)C2	.	/	/	/	/	/
Cc1n[nH]c(C)c1N1C(=O)c2cccc3cc(Br)cc(c23)C1=O	.	.	4.47µM	.	.	.
CCCCCn1c(CN2CCN(c3cccc(Cl)c3)CC2)nc2c1c(=O)[nH]c(=O)n2C	?	.	.	.	.	/
Cc1nonc1C(=O)N/N=C/c1cccc(O)c1	.	.	.	65.3	53.7	.
CCS(=O)(=O)N1Cc2ccccc2CC1C(=O)Nc1cc(S(C)(=O)=O)ccc1Cl (stereo not given)	.	/	.	.	.	/
OCCC#Cc1ccc(CN2CCN(C3CCCCC3)C(CCO)C2)cc1 (stereo not given)	.	/	.	.	.	/
COc1cc(/C=N/Nc2nc(Nc3ccccc3)nc(N3CCOCC3)n2)ccc1OC(=O)c1ccco1	.	2.1µM	?	.	.	?
CCOc1ccc(NC(=O)CSc2nc3nc4c(cc3c(=O)n2CC)COC(C)(C)C4)cc1	.	.	3.2µM	.	.	.
CCN(CC)c1ccc(C2CC(=O)Nc3cc(OC)c(OC)cc32)cc1 (stereo not given)	.	.	.	.	.	?
CCOC(=O)N1CCC(NCCNC(=O)c2ccccc2Cl)CC1	.	.	.	.	.	.
O=C(Cc1sc(Nc2ccccc2)nc1-c1ccccc1)NCc1ccccn1	.	.	?	53.3	38.9	/
Cc1cc(C(=O)COC(=O)c2csc3c2CCCC3)c(C)n1C	.	.	?	.	.	.
COc1ccc(/C=C/C(=O)N2CCN(c3ccccc3)CC2)cc1S(=O)(=O)N1CCOCC1	14µM	.	32µM	.	.	?
O=C(CCN1C(=O)S/C(=C\c2ccccc2)C1=O)N1CCCCC1	.	?	.	75	27	.
CCCNC(=O)c1cccc(Br)c1	.	?	.	.	.	.
CSc1ccc(/C=N/NC(=O)C[n+]2ccccc2)cc1	.	/	.	.	.	/
CC(=O)Nc1cc(-c2ccc(F)cc2)[nH]n1	.	.	.	.	24	.
O=C1CS/C(=N/N=C\c2ccn[nH]2)N1	.	.	.	.	.	.
CCN1C(=O)C(CC(=O)Nc2c(C)cccc2C)SC1=Nc1ccc(S(N)(=O)=O)cc1 (stereo not given)	.	.	.	.	.	.
COC(=O)c1c(NC(=O)CSc2nc3ccccc3c(=O)n2Cc2ccco2)sc(C)c1C	.	.	.	.	.	.
SMILES	FMDV inh	MARV entry inh	HCV inh	Shiga inhibitor	Cycloheximide cs	Lassa entry inh
O=C(O)c1cc(N/N=C/c2ccc(N3CCOCC3)s2)ccc1Cl	?	.	.	64	45	.
O=C(CSc1ncnc2c1oc1ccccc12)NCc1ccco1	/	.	.	51	30	.
COc1ccc(CCNC(=O)c2cccc([N+](=O)[O-])c2)cc1OC	.	?	.	/	/	.
Cc1ccc(S(=O)(=O)N2C[C@@H]3[C@H]4CC[C@H](C4)[C@@H]3[C@@H](C)[C@@H]2C2CCCCC2=O)cc1 (stereo not given in full)	.	/	.	/	/	/
Cc1ccc(CNC(=O)CCSCc2ccc(C)cc2)cc1	.	.	.	.	.	?
Cc1cc(/C=C(\C#N)C(=O)NC2CCCCCC2)c(C)[nH]1	.	?	.	.	35.3	.
Cc1ccc(-c2ccc(=O)n(CCC(=O)N3CCN(c4ccccc4)CC3)n2)cc1	.	.	.	.	.	.
Cc1c(CN2CCC(CO)(CCOc3ccccc3)CC2)[nH]c2c(Cl)cccc12	.	/	14.1µM	.	.	/
COC(=O)Cc1c(C)c2ccc(OCC(=O)N3CCC(C)CC3)c(C)c2oc1=O	35µM	.	?	.	.	.
O=C(COC(=O)c1cccc(S(=O)(=O)NCc2ccccc2)c1)Nc1ccccc1OC(F)F	.	.	.	.	.	.
Cc1ccc(NC(=O)c2c(C)nc(Nc3nc4ccccc4o3)nc2C)cc1	.	.	.	.	.	?
